Source: PubChem BioAssay (Tox21)
Results filed as inconclusive are left out. A number with no mark means an inactive call. Calls come from the whole dose curve; as a rule, active = well fitted cell-killing curve with a large enough effect in the repeat runs; inconclusive = weak or mixed curves, or effect the other way; inactive = flat fitted curve, though single readings scatter.

Assay: qHTS RealTime-Glo MT Cell Viability Assay in HEK293 cells - 24 hour (AID 1224886); note: top concentration of the series differs between compounds; nearly all actives have a fitted effect of over 50% in size
Settings: RealTime-Glo luminescence; series mostly up to 76.8 µM; activity change, negative = cytotoxicity: at the top concentration
Excerpt: National Center for Advancing Translational Sciences [NCATS]
NIH Chemical Genomics Center [NCGC]
U.S. Environmental Protection Agency [EPA]
National Institutes of Environmental Health Sciences [NIEHS]
National Toxicology Program [NTP]
U.S. Food and Drug Administration [FDA]
Measure of cell viability is critical in the cell-base assay. Analysis of cell viability is necessary for the characterization of cell responses to cytotoxic drugs and environmental stress. A RealTime-Glo MT Cell Viability Assay to monitor cell viability in real time of continues cell culture during 40 hours of compound treatment was used to screen Tox21 10K library compounds in Hek293 cells. The RealTime-Glo MT Cell Viability Assay is a nonlytic, homogeneous, bioluminescent method to measure cell viability in real time using a simple, plate-based method. The assay involves adding NanoLuc luciferase and a cell-permeant prosubstrate to cells in culture. Viable cells reduce the proprietary prosubstrate to generate a substrate for NanoLuc luciferase. This substrate diffuses from cells into the surrounding culture medium, where it is rapidly used by the NanoLuc Enzyme to produce a luminescent signal. The signal correlates with the number of viable cells, making the assay well suited for cytotoxicity studies.
Tox21 Assay Protocol Summary:
The mixture of Hek293 cell suspension and reagents were dispensed at 600cells/6 ul/well in 1536-well tissue culture treated black solid bottom plates using a Multidrop dispenser. After the assay plates were incubated at a 37 C/5% CO2 incubator for 5 hours, 23 nL of compounds dissolved in DMSO, positive and negative controls was transferred to the assay plate by a pintool work station. The plates were incubated at 37 C for 40 hours. The luminescence intensity were measured at 0h, 8h, 16h, 24h, 32h and 40h time points using ViewLux plate reader during compound treatment.
% is set by controls: 0 for no effect and ±100 for the full control effect.

SMILES	activity change, negative = cytotoxicity
CC(C)(N)C#N	0.439%
O=C1NC(=O)C2CC=CCC12 (stereo not given)	10.7%
CCCCc1nc(Cl)c(CO)n1Cc1ccc(-c2ccccc2-c2nn[nH]n2)cc1	-10.9% [at 35.3 µM]
NC(=O)N1c2ccccc2CC(=O)c2ccccc21	0.97% [at 35.3 µM]
CN1[C@@H]2CC[C@H]1CC(OC(=O)C(O)c1ccccc1)C2 (stereo not given in full)	1.75% [at 35.3 µM]
c1coc(CNc2ncnc3nc[nH]c23)c1	-14.7%
CC1=NN(c2cccc(S(=O)(=O)O)c2)C(=O)C1	7.64%
CC(C)c1ccc2ncccc2c1	0.98%
Clc1cc(Cl)cc(Cl)c1	12%
c1ccc2sc(SN3CCOCC3)nc2c1	0.274% [at 35.3 µM]
CC(C)COC(=O)c1ccc(N)cc1	-11.2% [at 35.3 µM]
CCCCCCCCCCOc1cc2c(=O)c(C(=O)OCC)c[nH]c2cc1OCC	3.7% [at 6.97 µM]
COc1cc(C(=O)OC(COCCC(C)C)CN2CCOCC2)cc(OC)c1OC (stereo not given)	-13.5% [at 35.3 µM]
CCCCOCCOC(=O)COc1cc(Cl)c(Cl)cc1Cl	14.6%
C=CC(C)(CCC=C(C)C)OC(=O)CC (stereo not given)	4.45%
CCCCOCCOC(=O)CCCCCCCCC(=O)OCCOCCCC	1.43%
Cc1ccc(-c2ccccc2C#N)cc1	4.3% [at 35.3 µM]
NC(=O)N[C@@H](CCC(=O)O)C(=O)O	3.06% [at 35.3 µM]
CC(C)CC(C)(N)C#N (stereo not given)	3.07%
Cc1ncc([C@@H](CCCCCCc2ccc3c(n2)NCCC3)CC(=O)O)cn1	3.48%

SMILES	activity change, negative = cytotoxicity
CN1CCN(c2cc3c(nn2)Oc2ccccc2N3C)CC1	-1.39% [at 15.8 µM]
CN(C)C(=O)Oc1ccc[n+](C)c1	-2.98% [at 35.3 µM]
[Ca+2]	7.4%
NCCCC[C@H](N[C@@H](CCc1ccccc1)C(=O)O)C(=O)N1CCC[C@H]1C(=O)O	-2.09% [at 35.3 µM]
Cc1nc2ccc(CN(C)c3ccc(C(=O)N[C@@H](CCC(=O)O)C(=O)O)s3)cc2c(=O)[nH]1	-0.426% [at 35.3 µM]
CCCCCC(=O)OCCc1ccccc1	0.558%
Cc1onc(-c2c(Cl)cccc2Cl)c1C(=O)Cl	5.1% [at 35.3 µM]
C[N+]12CCC(CC1)C(OC(=O)C(O)(c1ccccc1)c1ccccc1)C2 (stereo not given)	1% [at 35.3 µM]
CCCCCCCC1CCCC1=O (stereo not given)	22.3%
CCOCC(C)O (stereo not given)	2.46%
CO[C@@]1(NC(=O)C(C(=O)O)c2ccc(O)cc2)C(=O)N2C(C(=O)O)=C(CSc3nnnn3C)CO[C@@H]21 (stereo not given in full)	4.65% [at 35.3 µM]
CCO[Si](OCC)(OCC)c1ccccc1	0.754%
CCCCCCCCN1CCCC1=O	-13%
CC(=O)Nc1ccc(OCC(O)CNC(C)C)cc1 (stereo not given)	4.15% [at 35.3 µM]
CCNS(=O)(=O)c1ccc(C)cc1	3.1%
CCOC(=O)CCC(=O)OCC	6.76%
O=C(O)CCCC[P+](c1ccccc1)(c1ccccc1)c1ccccc1	-14.7% [at 35.3 µM]
Cc1ccc(C(=O)c2ccc(CC(=O)O)n2C)cc1	4.86% [at 35.3 µM]
CC(=O)NC(=O)c1ccccc1O	1.46% [at 35.3 µM]
Cc1c(N)c(=O)n(-c2ccccc2)n1C	-6.11% [at 35.3 µM]
